Source: PubChem
In the library only some 21% were active in any assay of this set; here they are far more common.
MRP1 act = MRP-1 activation. viability increase, % at 10 µM. 140,000 tested, 0.61% active. H69AR cells + doxorubicin, viability rescue, CellTiter-Glo;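 active = viability gain under doxorubicin at or above a set limit, the compound median plus 3 SD, cut at about 4.7% in these data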;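 note: MRP-1 overexpressing cells given doxorubicin 25 µM after compound pretreatment; 18-22 h compound pretreatment then 72 h with doxorubicin before readout; 0% = doxorubicin-only wells and 100% = vehicle-treated cells without doxorubicin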
MRP reversal = MRP-mediated drug resistance reversal | H69AR cells + 2 uM doxorubicin, CellTiter-Glo, 72 h | differential viability (reversal), % at 10 µM | 85,000 tested, 0.04% active | AID 602;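 active = viability drop by adding the cancer drug above about 55%, with treated viability meeting a 40% cutoff, limit read from the data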;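 note: viability without doxorubicin minus viability with 2 µM doxorubicin for each compound; larger differential means the compound sensitizes cells more to doxorubicin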
CYP2C9 act = CYP2C9 (human) activation; activation factor at 5 µM; recombinant CYP2C9, luciferin-H conversion, luminescence; active compounds read high; factor 1 = untreated enzyme, 0 = blocked; P11712; 96,000 tested, 1.4% active;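 active = activation factor of 2 or more for CYP2C9 at a 5 µM dose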;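 note: 0 = sulfaphenazole-blocked wells and 1 = vehicle-only wells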
Target sequence (P11712 whole entry, looked up): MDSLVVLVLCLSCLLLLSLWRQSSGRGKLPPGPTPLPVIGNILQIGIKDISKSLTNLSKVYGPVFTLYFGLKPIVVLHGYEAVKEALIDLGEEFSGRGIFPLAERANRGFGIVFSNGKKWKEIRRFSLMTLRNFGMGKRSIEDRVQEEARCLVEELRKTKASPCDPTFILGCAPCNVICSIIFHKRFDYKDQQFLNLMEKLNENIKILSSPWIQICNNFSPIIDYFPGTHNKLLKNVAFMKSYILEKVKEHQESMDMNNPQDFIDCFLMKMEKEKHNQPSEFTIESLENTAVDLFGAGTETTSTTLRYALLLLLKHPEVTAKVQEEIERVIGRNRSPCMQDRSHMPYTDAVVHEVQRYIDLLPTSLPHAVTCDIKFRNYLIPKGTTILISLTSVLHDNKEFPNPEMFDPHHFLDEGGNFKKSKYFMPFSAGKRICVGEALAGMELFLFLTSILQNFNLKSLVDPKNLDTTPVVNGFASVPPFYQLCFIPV
CYP2C9 inhib = inhibitors of human CYP2C9; 96,000 tested, 20% active; P11712; CYP2C9 Supersomes, luciferin-H conversion, luminescence; inhibition, % at 5 µM;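 active = blocking of liver enzyme CYP2C9 beyond about 50% at 5 µM, limit read from the data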
CYP2C19 inh = blocks human cytochrome P450 2C19 | P33261 | CYP2C19 Supersomes, luciferin-H EGE luminescence, 30 min | inhibition, % at 5 µM | 96,000 tested, 21% active;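 active = CYP2C19 inhibition above a set limit at 5 µM in the primary screen, cut at about 50% in these data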;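 note: plate controls were negative control wells for no effect and 2.5 mM tranylcypromine positive control for full effect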
CYP2C19 activ = increases human CYP2C19 enzyme activity. P33261. recombinant CYP2C19, luciferin-H EGE luminescence; active compounds read high; 0 = fully inhibited enzyme, 1 = untreated enzyme. activation factor at 5 µM. 96,000 tested, under 10 active. AID 1025;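 active = activation factor of at least 2 at 5 µM in the primary screen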;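 note: 0 = wells with 2.5 mM tranylcypromine and 1 = vehicle-only wells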
Active calls of the source: *; · = no result given.

SMILES | MRP1 act | MRP reversal | CYP2C9 act | CYP2C9 inhib | CYP2C19 inh | CYP2C19 activ
CCOc1ccccc1NC(=O)c1cccc2c1C(=O)N(CCOC)C2 | -1 | -12 | 0.1 | 88* | 67* | 0.3
CCS(=O)(=O)Nc1ccc(Cc2ccc(NS(=O)(=O)CC)cc2)cc1 | 0 | 4 | 0.1 | 87* | 70* | 0.3
O=C(COC(=O)CCCSc1nc2ccccc2[nH]1)Nc1ccc(Cl)cc1 | 1 | · | · | · | · | ·
COc1ccc(CNC(=O)C(c2ccncc2)N(C(=O)Cc2cccs2)c2ccc(C)cc2)cc1 (stereo not drawn) | -1 | · | 0.3 | 69* | 67* | 0.3
CCOC(=O)N1CCC(N(C(=O)Nc2ccc(Cl)c(Cl)c2)C(C)CC)CC1 (stereo not drawn) | 1 | 18 | 0.2 | 84* | 89* | 0.1
Cc1cc(C)c[n+](-c2nc3ccccc3nc2[N-]S(=O)(=O)c2ccc(Cl)cc2)c1 | -2 | · | · | · | · | ·
O=C(COC(=O)c1cc(Br)ccc1Cl)NC1CC1 | 2 | · | · | · | · | ·
CCNC(=S)NNC(=O)Nc1ccccc1 | -1 | 4 | 1.1 | -12 | 18 | 0.8
O=C(CCn1c(=O)c2ccccc2n(CC(=O)NC2CCCC2)c1=O)NCCc1ccc(Cl)cc1 | 2 | 15 | 0.3 | 69* | 55* | 0.5
CCOC(=O)CN1C(=O)C(Sc2n[nH]c(-c3ccc(O)cc3)n2)CCc2ccccc21 (stereo not drawn) | -3 | · | 0.1 | 94* | 82* | 0.2
O=C(Nc1ccc(S(=O)(=O)N2CCc3ccccc3C2)cc1)C1CCCO1 (stereo not drawn) | -1 | 10 | 0.9 | 13 | 12 | 0.9
COC(=O)c1ccccc1NC(=O)c1ccc(COc2ccccc2)o1 | 0 | -9 | 1.2 | -18 | 21 | 0.8
CCOc1ccc(C)cc1S(=O)(=O)n1ccnc1 | 0 | -13 | 0.4 | 61* | 44 | 0.6
CC(=O)c1cccc(N(C(=O)c2ccco2)C(C(=O)NC2CCCC2)c2ccncc2)c1 (stereo not drawn) | -1 | 0 | 0.8 | 16 | 20 | 0.8
CC1CCCCN1C(=O)c1ccc(C(=O)N2CCCCC2C)cc1 (stereo not drawn) | -1 | -17 | 0.9 | 8 | 3 | 1
CC(C)(C)NS(=O)(=O)c1ccc(NC(=O)C(Sc2ccccc2)c2ccccc2)cc1 (stereo not drawn) | -6 | · | 0.4 | 63* | 15 | 0.8
Cc1cc(SCC(=O)c2ccccc2)nc(C)n1 | 0 | 1 | 0.8 | 22 | 67* | 0.3
O=c1[nH]cnc2c1C1(CCCC1)Cc1ccccc1-2 | 1 | 16 | 0.8 | 22 | 88* | 0.1
CN(C#N)c1nc(Cl)nc(Nc2cccc(Cl)c2)n1 | -3 | · | · | · | · | ·
CC(=O)Nc1ccc(NC(=O)/C(Cl)=C/c2ccccc2)cc1 | -3 | · | 1 | -3 | 10 | 0.9
O=C(NCCN1CCOCC1)c1cn(-c2ccccc2)nc1-c1cccs1 | -1 | 23 | 1 | 5 | 10 | 0.9
CCOc1ccc(NS(=O)(=O)c2ccc(NS(=O)(=O)c3ccc(SC)cc3)cc2)cc1 | -2 | -2 | 0.1 | 87* | 35 | 0.7
Cc1cccc(NC(=O)Cn2cnc3ccccc3c2=O)c1C | -2 | 8 | 0.9 | 10 | 8 | 0.9
COc1ccc2c(CCNC(=O)c3ccco3)c[nH]c2c1 | -2 | 14 | 0.6 | 39 | 79* | 0.2
O=C(CN1C(=O)c2ccccc2S1(=O)=O)Nc1ccc(S(=O)(=O)N2CCCCCC2)cc1 | -2 | -10 | 0.1 | 87* | 50* | 0.5
SMILES | MRP1 act | MRP reversal | CYP2C9 act | CYP2C9 inhib | CYP2C19 inh | CYP2C19 activ
O=c1nc(-c2ccccc2)n(-c2ccccc2)[nH]1 | -1 | · | · | · | · | ·
O=C(OCC(=O)N1CCc2ccccc21)c1cccnc1Cl | -2 | 15 | 1 | 2 | 9 | 0.9
Cc1cc(N2CCN(C(=O)OC(C)(C)C)CC2)n2ncnc2n1 | -1 | 7 | 1.1 | -11 | -6 | 1.1
CN(Cc1nc(-c2cccnc2)no1)S(=O)(=O)c1ccc(Br)cc1 | 0 | -6 | 0.6 | 38 | 29 | 0.7
Cc1ccc(-n2c(N)c(C(=O)NCc3ccco3)sc2=S)cc1 | -3 | 10 | 0.5 | 45 | 11 | 0.9
O=C(Nc1ccccc1F)c1ccc(CSc2ccccc2)o1 | -1 | · | · | · | · | ·
Cc1[nH]n(-c2ccccc2)c(=O)c1C1(C(F)(F)F)C(=O)N(c2ccccc2)C2=C1C(=O)CC(C)(C)C2 (stereo not drawn) | 0 | · | 0.3 | 73* | 20 | 0.8
Cc1cc(/C=C(\C#N)C(=O)OCC(=O)NC(=O)NC(C)(C)C)c(C)n1CCC(C)C | -3 | 57* | 0 | 98* | 92* | 0.1
